Experimental data from ChEMBL document CHEMBL4513216, “Probing the Open Global Health Chemical Diversity Library for Multistage-Active Starting Points for Next-Generation Antimalarials” (ACS Infect Dis, 2020).
The whole screen tested about 69,000 compounds, of which about 8,600 (12%) showed an effect of 50% or more. What follows is part of a selection rich in strong results, with near analogues and random picks from the rest.

The compounds below were run on Plasmodium berghei (assay: Screen against P. berghei liver stage (PbLuc), transformed with Luciferase, at 10uM). Conditions: tested at 10 uM.
Type: functional, HepG2
CCc1ccc(C(=O)N2CCCC2c2c(C)nn(C)c2OC)o1 (centres undefined) gave an INHIBITION of -11.2%.
In the case of Cc1ccc(C)c(S(=O)(=O)CCNC2CCc3ncnn3C2)c1 (centres undefined), the INHIBITION is reported as -21.9%.
CC(C)(C)C(=O)NCCc1cc2nc(-c3ccncc3)ccn2n1 gave an INHIBITION of 24.44%.
For COc1ccc(C[C@H]2CN(C(=O)c3ccc(C)nc3)CC[C@@H]2OC)cc1, the INHIBITION was -12.2%.
Compound CCC(NC(=O)c1cc(CC(C)C)nn1C)c1cccc(C)n1 (centres undefined) has an INHIBITION of 86.7%.
Compound COc1cc(NCC(c2ccccn2)N2CCOCC2)ncn1 (centres undefined) has an INHIBITION of 6.26%.
For CC(c1ccc(F)cc1F)N1CCN(CCN2CCCC2=O)CC1 (centres undefined), the INHIBITION was 63%.
For CCn1cnnc1CNC(=O)N1CCOCC1, the INHIBITION was -4.1%.
With CN(C(=O)Cn1nc(-c2ccc(Br)cc2)ccc1=O)C1CCS(=O)(=O)C1 (centres undefined) the INHIBITION was -29.2%.
COCCN1CCO[C@@H]2CN(C(=O)c3ccc4[nH]ccc4c3)CC[C@@H]2C1 gave an INHIBITION of 1.36%.
CCN(Cc1nonc1C)C(=O)c1cc(C(F)(F)F)nn1C was tested, and the INHIBITION was 29.9%.
O=C(Nc1ccccc1OCCc1ccccn1)N1CCOCC(O)C1 (centres undefined) was tested, and the INHIBITION was 12.3%.
Cc1ccc(CN2CCOC3(COCCN(S(C)(=O)=O)C3)C2)o1 (centres undefined) gave an INHIBITION of 15.4%.
Compound CNc1ncc(CN(C)C2CCN(C(C)C)CC2)cn1 has an INHIBITION of -52.2%.
With Cc1ccc(F)c(NC(=O)CCC(=O)N(C)Cc2nc(C)c[nH]2)c1 the INHIBITION was 53.9%.
Work on CN(Cc1nnc(C2CC2)n1C)C(=O)c1ccnc(OC2CCC2)c1 yielded an INHIBITION of -13.4%.
With CN(Cc1ccccc1Cl)C(C(=O)O)c1ccc(F)c(CO)c1 (centres undefined) the INHIBITION was 63.8%.
For CC(=O)N1CCCC1c1cncc(Oc2ccc(F)cc2)n1 (centres undefined), the INHIBITION was 11.1%.
For COc1ccc(C)cc1CN(CC(N)=O)C(C)C, the INHIBITION was -4.63%.
With Cc1nccc(CNC(=O)NCCC(=O)N2CCCc3ccccc32)n1 the INHIBITION was -15%.
In the case of CC1c2ncc(CN3CCN(C)CC3)n2CCN1Cc1ccccn1 (centres undefined), the INHIBITION is reported as 53%.
For CCc1cc(NC(=O)c2cccc(OCC(F)(F)F)n2)[nH]n1, the INHIBITION was -20.8%.
In the case of CC(C)=CCN1C[C@@H]2CC[C@H]1CN(C(=O)Cn1c(C)cc(C)nc1=O)C2, the INHIBITION is reported as -35%.
Work on CO[C@H]1CCN(c2nnc(C)s2)C[C@@H]1Cc1ccccc1 yielded an INHIBITION of -13.7%.
For O=C(NCCNC(=O)C1CCCCC1)NCCn1cccc1, the INHIBITION was 18.6%.
COCCN1CCC(CN(Cc2ccncc2)C2CCCCC2)CC1 showed an INHIBITION of -32.1%.
In the case of CCc1cnc(N)nc1NCCn1cc(Cl)cn1, the INHIBITION is reported as 30.4%.
For O=C(c1sccc1Cl)N1CCC(Cn2cc(CO)nn2)CC1, the INHIBITION was 10.7%.
COCCOCCNC(=O)c1cccc(Cn2nc(C)cc2C)c1 was tested, and the INHIBITION was 26.6%.
In the case of Cc1cc(N2CC(c3n[nH]c4nccnc34)C2)ncn1, the INHIBITION is reported as 18.3%.
In the case of Cc1ccc(OCC(=O)N2CCCC(n3nc(C)nc3C)C2)cc1 (centres undefined), the INHIBITION is reported as 25.1%.
O=C(CCCNC(=O)c1cnccn1)Nc1ncc[nH]1 gave an INHIBITION of 56.3%.
Compound Cc1cc(F)ccc1NC(=O)NCC(C)N1CCOCC1 (centres undefined) has an INHIBITION of 39%.
COc1ccccc1CN(Cc1cccnc1)Cc1c[nH]c(C)n1 gave an INHIBITION of 12%.
With CN(C)CC1(O)CCN(Cc2cnc3c(-c4ccccc4)cnn3c2)C1 (centres undefined) the INHIBITION was 20.2%.
Compound COc1ccc(C(=O)Nc2c(C)nc3cccc(C)n3c2=O)cc1 has an INHIBITION of 31.7%.
Compound Cc1nn(C)cc1-c1cc(C(F)F)n2nc(CCC(=O)O)nc2n1 has an INHIBITION of 21.9%.
O=S(=O)(CCCNC1CCc2ncnn2C1)c1ccccc1 (centres undefined) gave an INHIBITION of 31.3%.
For O=C(CC1CC2(CCN(CC3CC3)CC2)c2ccccc21)NC1CCC1 (centres undefined), the INHIBITION was 34.4%.
CN(CC(=O)NCc1ccco1)Cc1nc2c(s1)CCCC2 showed an INHIBITION of 40.8%.
COc1cc(CN2CCC3(CC(Nc4ccncn4)C3)C2)cc(OC)c1 (centres undefined) was tested, and the INHIBITION was 44.1%.
With CCC(C)(CC(=O)O)NC(=O)Cc1ccccc1F (centres undefined) the INHIBITION was 64.2%.
Compound c1cnn(Cc2ccc(CN3CCC4(CCNCC4)C3)cc2)c1 has an INHIBITION of 60.3%.
Work on CN(C)C(=O)c1cnc2n1CCN(Cc1ccncc1)C2 yielded an INHIBITION of 24.1%.
CCn1c(C)cc(C(=O)N2C[C@@H](C(=O)O)[C@H](c3ccccc3)C2)c1C showed an INHIBITION of 35.8%.
For Cc1cnc(CCNC(=O)C2CCN(S(=O)(=O)c3ccc(F)cc3)C2)s1 (centres undefined), the INHIBITION was -21.8%.
In the case of Cc1cc(CNC(=O)N(Cc2ccc(F)cc2F)C2CC2)no1, the INHIBITION is reported as 44.1%.
With Cc1noc(C)c1CN(C)C(=O)CCn1c(=O)n(C)c2ccccc21 the INHIBITION was -6.61%.
With CCc1nc2n(n1)CC(NCC(=O)Nc1cc(C)nn1C)CC2 (centres undefined) the INHIBITION was 5.03%.
O=C(c1coc(COc2cccc3cnccc23)n1)N1CCSCC1 showed an INHIBITION of 74.9%.
CCCNc1cc(-c2c[nH]nc2C2CCN(C(=O)C3CCC3)C2)ccn1 (centres undefined) was tested, and the INHIBITION was 87.35%.
Cc1nc(CN2CCCC(C)(CO)C2)no1 (centres undefined) gave an INHIBITION of 68.1%.
CN(CCc1ccccc1)Cc1cnc(C2(C)CCCCO2)nc1 (centres undefined) was tested, and the INHIBITION was 10.871%.
Compound Cc1nn(CCC(=O)N2CCCC(OCc3cccnc3)C2)c(C)c1C (centres undefined) has an INHIBITION of 41.2%.
CN(C)C1CC2(CCN(C(=O)c3csnn3)CC2)c2ccccc21 (centres undefined) was tested, and the INHIBITION was -22.1%.
In the case of COCCNc1c(-c2ccc(Cl)cc2)c(=O)c1=O, the INHIBITION is reported as 24.5%.
Cc1cc(-c2ccccc2C(=O)O)nc(C2CCCN(C(C)C)C2)n1 (centres undefined) was tested, and the INHIBITION was 13%.
COCCC1CCN(CC(C)n2cnc3ccccc32)CC1 (centres undefined) gave an INHIBITION of -3.47%.
Work on NCCc1n[nH]c(=O)n1-c1cccc2ccccc12 yielded an INHIBITION of 30%.
Work on O=C(c1ccc2c(c1)CCC2)N1CCn2ncnc2C1 yielded an INHIBITION of 40.4%.
CCOC(=O)CC(NC(=O)c1cn(Cc2ccccc2F)nn1)C(C)C (centres undefined) gave an INHIBITION of 72.6%.
Work on CC(C)c1cc(C2CCN(C(=O)Cn3cnnn3)CC2)[nH]n1 yielded an INHIBITION of 35.1%.
With Cc1noc2ncnc(N(C)Cc3ccco3)c12 the INHIBITION was 10.1%.
For CCc1noc(CCCC(=O)Nc2cc(C(F)(F)F)c[nH]c2=O)n1, the INHIBITION was 29.8%.
With CN(Cc1ccncn1)C(=O)CCc1[nH]nc2c1CCCC2 the INHIBITION was 33.9%.
CCOCCN1CCN(CC(O)c2ccc(C(F)(F)F)cc2)CC1 (centres undefined) was tested, and the INHIBITION was 24%.
With CCN(CC)S(=O)(=O)N1CCCC1c1cccc(Nc2ncc(C)s2)n1 (centres undefined) the INHIBITION was 76.1%.
CC(=O)Nc1cc2c(cc1C)OCO2 showed an INHIBITION of 19.3%.
For CC(C)(O)CN1CCN(C(=O)COCc2ccccc2Cl)CC1, the INHIBITION was 23.1%.
